Experimental findings from PubChem BioAssay (Tox21) are described below.

Structures are written as SMILES. Where “and” joins values, the source holds several entries; their conditions need not be identical. Identical values can stand only once. Results filed as inconclusive are left out. Calls of active or inactive are those of the source. Unless noted, the call rests on the fitted dose curve; in most records, active means well fitted curve in the direction sought with a large enough effect in the repeat runs; inconclusive means weak or mixed curves; inactive means no such curve, though single readings can be large; an effect the other way counts as inactive or inconclusive.

Test [1] is described as follows: qHTS assay to test for compound auto fluorescence at 535 nm (green) in HEK293 cells (AID 720680). (qHTS replaces the single test concentration by a dilution series.)
A short description of test [2]: qHTS assay to test for compound auto fluorescence at 460 nm (blue) in HEK293 cell free culture (AID 720681). In short, it runs like this:
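Test compounds were pinned into cell-free culture medium (DMEM with 10% FBS) and fluorescence was read directly at Ex/Em 405/460 nm. Signals were expressed as fluorescence equivalents of triamterene, with DMSO vehicle as control.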

A short description of test [3]: qHTS assay to test for compound auto fluorescence at 535 nm (green) in HEK293 cell free culture (AID 720682). In short, it runs like this: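 No cells present: wells hold DMEM supplemented with 10% FBS, into which compound or vehicle is pinned. Green emission is then recorded (485 nm excitation, 535 nm emission) and scaled to fluorescein.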
A short description of test [4]: qHTS assay to test for compound auto fluorescence at 590 nm (red) in HEK293 cell free culture (AID 720683). In outline:
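Tox21 10K library compounds were pinned into cell-free DMEM with 10% FBS and fluorescence was read at excitation 540 nm. Activity is expressed as Rose Bengal sodium equivalency.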

The nature of test [5]: qHTS assay to test for compound auto fluorescence at 590 nm (red) in HepG2 cell free culture (AID 720684). In outline: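 Readout: intrinsic compound fluorescence at 590 nm emission after 540 nm excitation, scaled to Rose Bengal sodium. Matrix was cell-free MEM with 10% FBS; DMSO vehicle wells served as control.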
A short description of test [6]: qHTS assay to test for compound auto fluorescence at 460 nm (blue) in HepG2 cell free culture (AID 720685). In short, it runs like this:
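Cell-free plates of MEM plus 10% FBS received 23 nL compound or DMSO vehicle; blue-channel (405/460 nm) intensity scored against triamterene as reference fluorophore.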

A short description of test [7]: qHTS assay to test for compound auto fluorescence at 535 nm (green) in HepG2 cell free culture (AID 720686).
Test [8] can be described thus: qHTS assay to test for compound auto fluorescence at 460 nm (blue) in HepG2 cells (AID 720687). In short, it runs like this:
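Cells (2,000/well in MEM with 10% FBS) attached overnight at 37 C, then were exposed to compound or DMSO for 1 hr at 37 C, 5% CO2. Fluorescence read at Ex/Em 405/460 nm, expressed as triamterene-equivalent signal.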

Test [9] can be described thus: qHTS assay to identify small molecule antagonists of the glucocorticoid receptor (GR) signaling pathway - cell viability counter screen (AID 720693). Further: nearly all actives have a fitted effect of over 55% in size.
Test [10] is described as follows: qHTS assay for identifying genotoxic compounds that show differential cytotoxicity against isogenic chicken DT40 cell lines with known DNA damage response pathways - wild type cell line (AID 743012). Further: nearly all actives have a fitted effect of over 60% in size. In outline: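 CellTiter-Glo luminescence readout of viability in wild type DT40 cells after 40 h compound exposure at 37 C/5% CO2; 300 cells/well; reagent incubated 30 min at room temperature before reading.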

A short description of test [11]: qHTS assay for identifying genotoxic compounds that show differential cytotoxicity against isogenic chicken DT40 cell lines with known DNA damage response pathways - Rev3 mutant cell line (AID 743014). Further: nearly all actives have a fitted effect of over 55% in size. Further: potency means the concentration at half of the fitted maximal effect.
Test [12] is described as follows: qHTS assay for identifying genotoxic compounds that show differential cytotoxicity against isogenic chicken DT40 cell lines with known DNA damage response pathways - Rad54/Ku70 mutant cell line (AID 743015). Further: nearly all actives have a fitted effect of over 60% in size.
A short description of test [13]: qHTS assay to identify small molecule antagonists of the androgen receptor (AR) signaling pathway - cell viability counter screen (AID 743033; further: nearly all actives have a fitted effect of over 45% in size).
Test [14] can be described thus: qHTS assay to identify small molecule antagonists of the androgen receptor (AR) signaling pathway using the MDA cell line - cell viability counter screen (AID 743041; further: nearly all actives have a fitted effect of over 45% in size). In short, it runs like this:
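qHTS viability read-out; MDA-kb2 AR-luc; R1881-stimulated; 16 h exposure at 37C, 0% CO2; CellTiter-Fluor, 30 min; fluorescence intensity.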

In test [15] the target is Androgen receptor (Homo sapiens) (UniProt P10275). Put plainly: qHTS assay to identify small molecule agonists of the androgen receptor (AR) signaling pathway (AID 743036; active means well fitted activation curve with a large enough effect in the signal ratio in the repeat runs, with a control signal flat, not every such curve was filed as active; the % refers to the signal ratio). In outline: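 Quantitative HTS of the Tox21 10K library in HEK293 cells bearing a stably integrated UAS-controlled beta-lactamase reporter. Compound exposure lasted 16 h at 37C. Reporter activity was detected by FRET substrate fluorescence after 2 h at room temperature.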
Sequence of Androgen receptor (Homo sapiens) (P10275 whole entry, looked up): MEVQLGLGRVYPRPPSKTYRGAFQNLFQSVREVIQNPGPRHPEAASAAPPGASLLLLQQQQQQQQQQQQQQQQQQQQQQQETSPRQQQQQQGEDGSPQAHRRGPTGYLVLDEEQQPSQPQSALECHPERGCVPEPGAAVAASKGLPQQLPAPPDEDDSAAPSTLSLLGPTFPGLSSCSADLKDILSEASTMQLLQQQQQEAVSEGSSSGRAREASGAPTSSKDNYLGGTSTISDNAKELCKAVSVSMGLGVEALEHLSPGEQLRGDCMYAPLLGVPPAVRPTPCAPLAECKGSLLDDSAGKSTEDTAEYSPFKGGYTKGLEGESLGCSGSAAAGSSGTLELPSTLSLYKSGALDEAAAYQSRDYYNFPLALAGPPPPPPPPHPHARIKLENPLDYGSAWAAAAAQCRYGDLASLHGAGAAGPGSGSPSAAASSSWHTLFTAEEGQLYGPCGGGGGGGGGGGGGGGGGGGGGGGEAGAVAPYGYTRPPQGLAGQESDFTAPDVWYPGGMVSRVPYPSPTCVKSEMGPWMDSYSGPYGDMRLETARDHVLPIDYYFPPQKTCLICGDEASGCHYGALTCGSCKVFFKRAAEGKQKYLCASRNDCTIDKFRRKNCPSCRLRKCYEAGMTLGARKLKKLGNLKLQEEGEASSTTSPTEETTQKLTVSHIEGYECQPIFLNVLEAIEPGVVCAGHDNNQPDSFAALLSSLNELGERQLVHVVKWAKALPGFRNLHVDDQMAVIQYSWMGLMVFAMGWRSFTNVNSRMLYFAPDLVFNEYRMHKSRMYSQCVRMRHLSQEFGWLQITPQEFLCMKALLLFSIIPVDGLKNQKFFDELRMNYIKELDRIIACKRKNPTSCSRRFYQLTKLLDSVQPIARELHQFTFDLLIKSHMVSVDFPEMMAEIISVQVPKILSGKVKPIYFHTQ

Test [16] shares this target. The experiment in a line: qHTS assay to identify small molecule agonists of the androgen receptor (AR) signaling pathway using the MDA cell line (AID 743040; further: nearly all actives have a fitted effect of over 20% in size). In outline:
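Agonist activity is measured as luciferase luminescence in human MDA-kb2 cells whose MMTV reporter responds to both AR and GR. Compounds in DMSO incubate 16 h at 37C, 0% CO2, and ONE-Glo is read after 30 min.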

Test [17] shares this target. The experiment in a line: qHTS assay to identify small molecule antagonists of the androgen receptor (AR) signaling pathway using the MDA cell line (AID 743042; further: nearly all actives have a fitted effect of over 55% in size). In outline:
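MDA-kb2 cells (human breast carcinoma, stably carrying an MMTV-luciferase reporter responsive to AR and GR) were plated at 3,000 cells/well and preincubated 5 hr at 37C, then given compound plus R1881 agonist for 16 h. ONE-Glo luminescence was read.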

Test [18] deals with Glucocorticoid receptor (Homo sapiens) (UniProt P04150). The experiment in a line: qHTS assay to identify small molecule agonists of the glucocorticoid receptor (GR) signaling pathway (AID 720691; active means well fitted activation curve with a large enough effect in the signal ratio in the repeat runs, not every such curve was filed as active; the % refers to the signal ratio). In outline:
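HeLa GR-bla reporter line; cells pre-incubated 4 h, compound in DMSO 18 h at 37 C; LiveBLAzer B/G FRET substrate 2 h RT; fluorescence intensity read-out.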

Sequence of Glucocorticoid receptor (Homo sapiens) (P04150 whole entry, looked up): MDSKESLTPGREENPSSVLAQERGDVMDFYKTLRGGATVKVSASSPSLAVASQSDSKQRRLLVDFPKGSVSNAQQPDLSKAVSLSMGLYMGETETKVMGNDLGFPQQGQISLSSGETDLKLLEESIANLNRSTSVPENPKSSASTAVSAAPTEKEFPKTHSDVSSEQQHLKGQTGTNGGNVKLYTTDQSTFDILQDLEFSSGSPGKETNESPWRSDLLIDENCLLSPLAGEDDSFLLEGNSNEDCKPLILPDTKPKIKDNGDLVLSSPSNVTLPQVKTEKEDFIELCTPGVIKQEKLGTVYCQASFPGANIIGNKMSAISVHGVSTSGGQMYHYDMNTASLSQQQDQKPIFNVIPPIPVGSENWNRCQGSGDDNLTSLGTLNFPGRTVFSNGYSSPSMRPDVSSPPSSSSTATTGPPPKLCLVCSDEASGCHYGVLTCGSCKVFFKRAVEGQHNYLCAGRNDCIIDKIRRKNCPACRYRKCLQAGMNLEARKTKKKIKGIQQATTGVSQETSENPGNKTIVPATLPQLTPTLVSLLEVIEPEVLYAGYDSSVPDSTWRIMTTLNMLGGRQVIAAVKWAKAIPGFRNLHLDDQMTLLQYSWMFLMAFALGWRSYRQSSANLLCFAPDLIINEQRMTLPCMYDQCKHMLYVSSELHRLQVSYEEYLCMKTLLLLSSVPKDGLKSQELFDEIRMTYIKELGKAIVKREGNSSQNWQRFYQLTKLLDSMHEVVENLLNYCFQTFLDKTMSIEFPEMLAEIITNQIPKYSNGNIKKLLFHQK

With `O=[N+]([O-])c1ccc2nc[nH]c2c1`, the call in [1], in [2], in test [3], in test [4], in test [5] and in [6] was inactive. Besides, the call in test [7], in [8], in test [9] and in test [13] was inactive. Besides, the Potency result in test [10], in test [11], in test [12] and in test [14] was “inactive” throughout.
In the case of `OCc1cccc(Oc2ccccc2)c1`, the outcome in test [1], in test [2], in test [3], in [4], in [5] and in [6] was inactive. The outcome in [7], in [8], in test [9], in test [13] and in test [17] was inactive. The Potency result in test [10], in test [11], in test [12], in test [15], in test [16] and in test [14] was “inactive” each time.
On to `O=C(OCC1CCC2OC2C1)C1CCC2OC2C1` (centres undefined), for which the call in test [1], in test [2], in test [3], in [4], in [5] and in test [6] was inactive. Further, the result in test [7], in test [8], in test [18], in test [9] and in [13] was inactive. The Potency in test [11] is 10.1 µM (active) and 9.69 µM (active). Further, the Potency result in test [12] and in test [14] was “inactive” each time.
As for `CC(=O)OCc1ccco1`, the outcome in [1], in [2], in test [3], in [4], in test [5] and in test [6] was inactive. In addition, the outcome in [7], in test [8], in [9] and in test [13] was inactive. In addition, the Potency in test [11] was 27.3 µM (active). The Potency entry in test [12] and in [14] was “inactive” each time.
Turning to `NCCCCCCN`, the call in test [1], in test [2], in [3], in test [4], in test [5] and in test [6] was inactive. The compound was called inactive in test [7], in [8], in test [9] and in [13]. The Potency entry in [10], in [11], in [12] and in test [14] was “inactive” throughout.
Consider `NCCNCCN`, for which the outcome in test [1], in test [2], in test [3], in test [4], in test [5] and in test [6] was inactive. In addition, the outcome in test [7], in test [8], in test [9] and in test [13] was inactive. Further, the Potency result in [10], in [12] and in test [14] was “inactive” each time.
On to `CCOC(=O)n1ccn(C)c1=S`, for which the compound was classed as inactive in test [1], in test [2], in [3], in test [4], in test [5] and in test [6]. Moreover, the compound was classed as inactive in test [7], in [8], in test [18], in test [9] and in test [13]. Besides, the Potency result in test [10] and in [14] was “inactive” throughout.
On to `CCOCCOCCOCCO`, for which the compound was called inactive in test [1], in [2], in test [3], in [4], in test [5] and in [6]. Also, the compound was classed as inactive in [7], in test [8], in [9] and in test [13]. Besides, the Potency entry in [10], in test [11], in test [12] and in [14] was “inactive” throughout.
Regarding `COc1ccc(CCC(C)=O)cc1`, the compound was called inactive in test [1], in [2], in test [3], in test [4], in test [5] and in test [6]. Besides, the compound was classed as inactive in [7], in test [8], in [9] and in test [13]. Further, the Potency result in [10], in test [11] and in test [12] was “inactive” throughout.
As for `O=C(O)CCCCCCCCC(=O)O`, the result in test [1], in test [2], in test [3], in test [4], in test [5] and in test [6] was inactive. Also, the result in test [7], in test [8], in [9] and in test [13] was inactive. Also, the Potency result in test [10], in test [11], in test [12] and in [14] was “inactive” each time.
